According to the supplement of paper PMC6555819:

Columns and labels:
Assay in all cases: PBM binding z-score (relative to random genomic background probes); higher = stronger binding; sequences stand for … in GC…GCGATTGACAGCGTAGAATGAAGG
[1] = test system: RARb homodimer (NR concentration 270 nM)
Procedure, shortened: (§1)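 Ligand-free nuclear receptor dimers were bound for 1 h to custom Agilent 4×180K protein-binding microarrays. Detection used antibodies against each partner (one per run). Binding z-scores rest on regression-normalized fluorescence, with random background probes as the reference.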

[2] = test system: RARg:RXRa (NR concentration 270 nM, RXRa partner concentration 90 nM)
Procedure, shortened: as §1

[3] = test system: RARg homodimer (NR concentration 270 nM)
Procedure, shortened: as §1

[4] = test system: RXRa DBDmut IVT, anti-RXR (DBD mutation: RXRa K156A/R161A, NR concentration 90 nM)
Procedure, shortened: as §1

[5] = test system: RXRa homodimer (NR concentration 180 nM)
Procedure, shortened: as §1

[6] = test system: THRa:RXRa (NR concentration 90 nM, RXRa partner concentration 90 nM)
Procedure, shortened: as §1

[7] = test system: THRa homodimer (NR concentration 90 nM)
Procedure, shortened: as §1

[8] = test system: VDR homodimer (NR concentration 270 nM)
Procedure, shortened: as §1

Row | Sequence | PBM binding z-score [1] | PBM binding z-score [2] | PBM binding z-score [3] | PBM binding z-score [4] | PBM binding z-score [5] | PBM binding z-score [6] | PBM binding z-score [7] | PBM binding z-score [8]
1 | GCAGACAGGTGATACGCAGGTAACTCAGGGTGGC | -0.38 | -0.066 | -0.0165 | -0.589 | 0.293 | 0.561 | -0.509 | -0.5
2 | TCGAGCAGGTTAGGGGCATTCAGAATGGCGTCGA | 0.54 | 0.286 | 0.148 | -0.111 | 0.719 | 0.723 | -0.36 | 0.474
3 | ATCGAAAAGTCGTGAGGTGAGTATACAGAAAGGC | 0.17 | 0.561 | 0.564 | -0.691 | 0.466 | 1.68 | 1.14 | -0.0663
4 | ATATGAAGGTTAAGGGTCATTCAGGTTGGTTCGC | 4.38 | 5.3 | 3.81 | 2.14 | 7.12 | 3.95 | 1.5 | 4.67
5 | TCTTGTAGATCAGCAGGAGGTTAAGAAAGATCGA | 0.33 | 0.611 | 0.176 | 0.327 | 0.81 | 0.885 | -0.878 | -0.496
6 | AGAATGAGGGTATTAAGATCAGGGAATTGCGGTC | 0.61 | 0.0247 | 0.0754 | 0.633 | 0.379 | 0.534 | 0.27 | 0.315
7 | TCGAGTAGGTTAGTCGGGTCATTCAGCCAACATA | 2.2 | 1.93 | 1.5 | 0.747 | 2.1 | 3.06 | 1.48 | 2.35
8 | GCTGCTCGGTCAGGTTGGTCAGCTAACGGGTACG | 1.53 | 0.691 | 2.11 | -0.37 | -0.405 | -0.155 | -0.287 | -0.476
9 | TCATATAGGTAAACGGGTGAAAGTCCGTAAGTTA | 0.485 | 0.423 | 0.128 | 1.05 | 1.03 | 0.421 | -0.157 | 0.053
10 | CAAACTTGGTCACAGAGGTCAAAGTCCGTGCGTA | 4.73 | 5.89 | 5.25 | 2.34 | 6.56 | 3.98 | 1.36 | 4.8
11 | GTACCAAGGTAAATAGGTCGTTGATGAGTAGGCG | 0.723 | 0.808 | 0.391 | -0.235 | 0.953 | 0.973 | -0.00878 | 0.628
12 | CATACAGGCTCAGCTAGGCCAGAGTAGGGACGGC | -0.642 | -0.268 | 0.0433 | -0.877 | -0.366 | -0.349 | -0.416 | -0.751
13 | CCTAACAGGCCAGGGTCACTCAAGCATTTCGCTT | 2.8 | 3.17 | 2.48 | 0.743 | 3.37 | 3.01 | 1.15 | 1.44
14 | CCTACTGGGCGAAAAAGGTCATTGATGCCGATAA | 4 | 3.97 | 3.43 | 0.151 | 4.51 | 3.05 | -0.0329 | 1.75
15 | CAAACTAGGTCACAGAGGTCAGAGTCCGTGCGTA | 5.34 | 6.58 | 7.37 | 3.02 | 6.43 | 4.37 | 2.49 | 4.93
16 | CCTACTGTGCCAAAAAGGTCATTGATGCCGATAA | 4.41 | 4.52 | 3.97 | 1.73 | 4.42 | 3.26 | 1.48 | 3.38
17 | GCTAGTTGGTCATTAAAAGGTCACACACCGGTCG | 5.47 | 6.05 | 4.99 | 0.694 | 5.65 | 3.8 | 2.01 | 1.75

Row | Sequence | PBM binding z-score [1] | PBM binding z-score [2] | PBM binding z-score [3] | PBM binding z-score [4] | PBM binding z-score [5] | PBM binding z-score [6] | PBM binding z-score [7] | PBM binding z-score [8]
18 | GGAACGAGGGCAGAGTTGATAGCATCTGTCGACG | 0.448 | 0.934 | 1.12 | 1.49 | 0.588 | 0.324 | -0.629 | 0.314
19 | CGAACTAGGTCAAGGACACTGAATCTCCGCACGC | 3.08 | 3.94 | 4.67 | 1.55 | 2.66 | 3.49 | 3.04 | 0.782
20 | GGAACGAGGGCATTCGAGTCGATAGCATGGCGAT | 0.222 | 1.01 | 1.35 | 3.2 | 0.622 | 2.5 | -0.885 | 1.87
21 | CCTAGCAGGCCAGCGTCACTCAAGCATTTCGCTT | -0.555 | -0.553 | -0.578 | -0.0144 | -0.744 | -0.634 | -0.783 | -0.635
22 | ATCTCTAGGTAAGACTCAGTTCAGGGAAGAACGC | 0.949 | 0.767 | 0.451 | 0.408 | 0.569 | 1.12 | 0.955 | 1.72
23 | CGAACTAGGTCTAGGACAGTGAATCTCCGCACGC | -0.234 | -0.33 | -0.233 | 0.104 | -0.217 | 0.316 | 0.0986 | -0.409
24 | ATCGAAAGGTCGTGAGGTGAGTATTCAGAAAGGC | 3.27 | 4.51 | 4.1 | 1.91 | 5.4 | 3.48 | 1.52 | 0.921
25 | TCTTGTAGATCAATAGAGGTTAAGGAAGTGCGCT | 1.1 | 0.898 | 0.454 | 0.775 | 1.61 | 2.38 | -0.179 | 0.208
26 | GCGACTGGGGCATAAGCAGGTTACCATAACTTAA | 0.55 | 0.617 | 0.393 | 0.0117 | 0.39 | 0.914 | -0.368 | -0.246
27 | TCATATAGGTAGAAGGTGAAAGTCGGTGTGGTAA | 1.02 | 0.662 | 0.283 | 2.05 | 1.18 | 0.699 | 0.397 | 0.453
28 | TCGCCTAGGTCATGCGGGCCAGTATAGTGTCGGC | 3.2 | 3.96 | 4.3 | 1.28 | 2.9 | 3.29 | 1.43 | 0.82
29 | TCTAGTAGGTTAGTCGGGGCATTCAGCCAACATA | 1.04 | 0.36 | 0.358 | 1.33 | 0.381 | 1.4 | 0.765 | 1.14
30 | GCGACTGGGGCATCAGCAGGGTACCATAACTTAA | 0.489 | 0.0941 | 0.0483 | -0.313 | -0.0228 | 0.147 | -0.7 | -0.477
31 | CGTACTAGGTCATTGACAGGACAGTGAATAGTAA | 2.49 | 4.45 | 4.13 | 2.38 | 2.6 | 2.9 | 0.971 | 1.45
32 | ATCTCTATGTAAAAGTTCAGTGAATCCCGAGGAT | 2.26 | 1.61 | 1.8 | 1.05 | 1.11 | 0.505 | 0.00559 | 1.6
33 | TAGCCTAGGTCATTCAGGGGCGAGTATAGAAAGC | 2.77 | 4.27 | 3.93 | 2.29 | 2.79 | 4.54 | 0.866 | 1.68
34 | CGTCAAAGTTCAAGGAAACGTAACAGAAAGCAGC | 3.35 | 4.85 | 5.68 | 4.06 | 3.84 | 1.49 | -0.29 | 2.61
